Source: PubChem
CHX counter: affects cycloheximide protein synthesis inhibition readout, counter-screen; max response, %; cell reporter, cycloheximide protein synthesis inhibition counterscreen; AID 2314; 12% of 300,000 active; in the data active = max response mostly above about 13%, no sharp cut-off; inactive = mostly below about 14%; note: read at 38.3 µM for the half of the compounds with a filed dose; 0% is about no effect
SARS PLpro yeast: inhibitors of SARS-CoV papain-like protease in yeast | Potency, µM (doses to about 32.9 µM), without a hit: at the highest dose activity, positive = growth rescue, usual class: activators | S. cerevisiae expressing SARS-CoV PLpro, growth rescue | 0.19% of 330,000 active; calls by dose curve; note: potency is the fitted concentration of half-maximal effect; 0% is about no effect; nearly all actives have a fitted effect of over 55% in size
AmpC no deterg: blocks E. coli AmpC beta-lactamase in detergent-free assay; AmpC nitrocefin hydrolysis, absorbance 480 nm, 0.0001% Triton; Potency, µM (highest dose often 57.1 µM), without a hit: top-dose activity change, negative = inhibition, hits mostly inhibitors; 0.52% of 330,000 active; AID 485341;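 note: potency is the fitted concentration of half-maximal effect; plate controls were no compound for no effect and no enzyme for full effect; nearly all actives have a fitted effect of over 20% in size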
Target sequence (P00811 whole entry, looked up): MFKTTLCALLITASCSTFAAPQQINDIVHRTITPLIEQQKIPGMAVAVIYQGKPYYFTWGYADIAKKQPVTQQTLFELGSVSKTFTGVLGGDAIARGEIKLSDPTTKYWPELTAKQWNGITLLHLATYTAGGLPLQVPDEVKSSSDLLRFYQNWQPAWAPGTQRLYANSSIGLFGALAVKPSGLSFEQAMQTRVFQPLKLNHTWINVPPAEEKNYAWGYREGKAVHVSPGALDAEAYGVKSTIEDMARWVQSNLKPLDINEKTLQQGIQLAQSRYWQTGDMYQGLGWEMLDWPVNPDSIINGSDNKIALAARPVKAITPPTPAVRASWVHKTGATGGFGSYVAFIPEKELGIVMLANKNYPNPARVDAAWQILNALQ
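AmpC (5.3 nM in the dispensed reagent) in 20 mM phosphate pH 7.0 with 0.01% (detergent screen) or 0.0001% Triton X-100 was preincubated with compounds for 15 min at room temperature. Nitrocefin was then added from an 800 uM solution, and hydrolysis was followed at 480 nm.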
Shiga toxin inh: blocks Shiga toxin action in Vero cells; Vero cells, Shiga toxin protein synthesis inhibition reporter; inhibition, % at 38.7 µM; 9.2% of 290,000 active; AID 2315; in the data active = inhibition mostly above about 28%, no sharp cut-off; inactive = mostly below about 43%; note: 0% is about no effect
AmpC detergent: AmpC beta-lactamase inhibition with detergent present. P00811. AmpC hydrolysis of nitrocefin, absorbance 480 nm, 0.01% Triton. Potency, µM (doses to about 114 µM), inactives show at the top dose activity change, negative = inhibition, hits mostly inhibitors. 0.041% of 370,000 active;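 note: potency is the fitted concentration of half-maximal effect; 0% = no-compound wells and -100% = no-enzyme wells; nearly all actives have a fitted effect of over 25% in size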
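20 mM phosphate pH 7.0 + 0.01% (detergent screen) or 0.0001% Triton X-100; 5.3 nM AmpC reagent; cpd preinc 15 min RT; nitrocefin (800 uM stock) to start; A480 q20 s × 4 min; Activity was normalised to no-enzyme and no-compound control wells.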
AMA1-RON2 inh: inhibitors of Plasmodium falciparum AMA1-RON2 interaction; Potency, µM (doses to about 58.2 µM), inactives show at the highest dose activity change, negative = inhibition, actives largely listed as inhibitors; 0.2% of 360,000 active; AlphaScreen AMA1-biotinylated RON2 peptide binding;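 note: potency is the fitted concentration of half-maximal effect; 0% = vehicle wells and -100% = peptide control; nearly all actives have a fitted effect of over 45% in size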
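AMA1 (3D7) with his tag at 25 nM final met compounds first, then biotinylated RON2 peptide at 25 nM; detection used donor plus acceptor beads, 10 µg/mL apiece, read by AlphaScreen after 30 min at room temperature.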
* = called active by the depositor; ? = inconclusive; / = not tested or not shown; [ ] = dose if it differs, or a comment. The sample as a whole holds a higher share of hits than the screen did. Unless noted, calls come from the whole dose curve; as a rule, active = well fitted curve in the direction sought with a large enough effect; inconclusive = small, poorly fitted or top-dose-only effect, or another doubt; inactive = no such curve, though single readings can be large; an effect the other way counts as inactive or inconclusive.

SMILES | CHX counter | SARS PLpro yeast | AmpC no deterg | Shiga toxin inh | AmpC detergent | AMA1-RON2 inh
CC(C)(C)n1nnnc1C(c1ccc(C(F)(F)F)cc1)N(Cc1ccccc1)Cc1ccco1 (stereo not given) | -3 | -2% | -22% | -8 | 5% | 3%
CCOC(=O)/C(C#N)=C1/C=CN(c2ccc(C)cc2)C=N1 | 29* | 11% | -4% | 64* | 0% | -1%
Cc1cccc(C)c1OCC(=O)Nc1cccc(C(=O)O)c1 | 41* | 1% | -23% | 92* | -2% | 23%
CC(C)n1nnnc1SCC(=O)c1ccc2c(c1)OCCO2 | 36* | 1% | -34% | 42* | -1% | 0%
O=C(N/N=C/c1cccs1)c1[nH]ncc1Br | 55* | -4% | -7% | 118* | ? | 80%
CC(=O)Nc1ccc(Nc2nc(C(F)(F)F)nc3c2nnn3Cc2ccccc2Cl)cc1 | 2 | 18% | 57% | -9 | 1% | -2%
CCN(CC)S(=O)(=O)c1cc(NC(=O)C2=COCCO2)ccc1Cl | / | 0% | -3% | / | 0% | -2%
CC(C)(C)c1ccc(CNc2ccc([N+](=O)[O-])cn2)cc1 | 23* | -46% | -21% | 81* | -6% | ?
Cc1cccc(NC(=S)Nc2ccccn2)c1 | 33* | 0% | -36% | 62* | -2% | 50%
Cc1cnnn1-c1cccc([N+](=O)[O-])c1 | -4 | -5% | -18% | 27 | ? | 14%
COc1ccccc1NC(=O)Nc1ccc(Cc2ccncc2)cc1 | 10 | -1% | -21%[2.29 µM] | 50* | ? | -2%
CN(CC(=O)O)Cc1nc2ccccc2[nH]1 | 28* | -4% | -28% | 48 | ? | -67%
C/C(=N\NC(=O)COc1ccc(C)cc1C(C)C)c1ccc(-n2ccnc2)cc1 | 17* | -53% | 25% | 26 | -8% | 30%
O=S1(=O)N=C(N/N=C/c2cccs2)c2ccccc21 | -1 | -3% | -19% | -2 | ? | 27%
Cc1ccc(CSc2nc3ccc(NC(=O)COc4ccc(F)cc4)cc3s2)cc1 | / | / | / | / | 9% | /
COc1cc(OC)cc(C(=O)N[C@H](C(=O)OCC(=O)Nc2ccc(OC)c(OC)c2)C(C)C)c1 | -1 | -2% | 51% | 2 | -11% | -9%
COC(=O)c1ccccc1NC(=O)c1sc(Cl)nc1C | 15* | -4% | -7% | 80* | 0% | -4%
Cc1ccc(/C=N/Nc2ccc(Cl)c(C(=O)O)c2)s1 | 104* | -9% | -20% | 150* | -5% | -15%
Cc1ccc(N(CN2CCCC2=O)C(=O)c2ccc(C)c(C)c2)cc1 | 17* | 0% | 45% | 23 | ? | 9%
O=C(NCc1cccc(Cl)c1)c1cccc(OC2CCN(C(=O)C3CC3)CC2)c1 | -1 | -2% | 79% | 14 | -3% | -3%
CC(OC(=O)c1ccc(NC(=O)CC#N)cc1)C(=O)Nc1ccc(Oc2ccccc2)cc1 (stereo not given) | -2 | ? | 6.3µM* | -14 | 7% | /
O=C1CCc2cc(S(=O)(=O)N3CCC(C(=O)NCc4ccccn4)CC3)ccc2N1 | -2 | -1% | -13% | -12 | ? | /
O=C1Nc2ccc(F)cc2C12Nc1ccccc1-c1nnc(SCc3ccccc3)nc1O2 (stereo not given) | 3 | -16% | 18µM* | 2 | -10% | -9%
CCC(C(=O)NC(C)(C)C)N(C(=O)c1ccc(Cl)nc1)C1CCCC1 (stereo not given) | -1 | 1% | -10% | -3 | -2% | 8%
Cc1cc(Cl)ccc1OCC(=O)NNC(=O)c1cccs1 | / | / | / | / | / | 103%
SMILES | CHX counter | SARS PLpro yeast | AmpC no deterg | Shiga toxin inh | AmpC detergent | AMA1-RON2 inh
CCOC(=O)Nc1ccc(S(=O)(=O)NC2CCCCC2)cc1 | 2 | 0% | -3%[2.29 µM] | -10 | 2% | 7%
CC(C)C1=NN(C(=O)c2cccnc2)C(O)(C(F)(F)F)C1 (stereo not given) | -1 | -6% | 4% | -4 | -11% | 25%
O=C1N=C(N2CCOCC2)SC1=C1CCCCC1 | 75* | 0% | -6% | 81* | 4% | 2%
CCCOC(=O)c1cc(NC(=O)/C=C/c2ccccc2)ccc1O | 17* | -1% | -11% | 74* | 16% | /
COc1cc(C(=O)NC(CCSC)C(=O)OCC(=O)C(C)(C)C)cc(OC)c1OC (stereo not given) | 30 | 0% | 48% | 53* | -13% | -7%
CCCCCc1ccc(-c2cn(Cc3ccc([N+](=O)[O-])cc3)nn2)cc1 | 6 | -1% | -26% | 5 | -2% | 14%
O=C(CN(Cc1ccccc1)S(=O)(=O)c1ccc(Cl)cc1)NCC1CCCO1 (stereo not given) | -1 | 1% | 39% | 4 | -3% | 12%
Cc1ccc(NC(=S)NNC(=O)c2nnn(-c3ccccc3)c2C)cc1 | 37* | 17% | -45% | 59* | -15% | 2%
Cc1cccc(N=Cc2[nH]c3ccc(Br)c(Cl)c3c2O)c1 | 15 | 8% | -21% | 63* | 0% | 8%[11.6 µM]
CCCc1ccc(C(=O)NNc2ccc(F)cc2)cc1 | 17* | -3% | 50% | 35 | -6% | ?
N#C/C(=C/c1ccc(N2CCCCC2)cc1)c1cccc(F)c1 | 36* | -16% | -20% | 25 | ? | 16µM*
S=C(Nc1ccc(Cl)cc1Cl)N1CCOCC1 | -1 | 3% | -15% | -11 | -6% | -3%
O=C(c1cccc(NS(=O)(=O)c2cccc([N+](=O)[O-])c2)c1)N1CCOCC1 | -3 | 1% | -16% | -9 | -11% | 12%
Cc1ccc(-c2nc3ccccc3o2)cc1NC(=O)c1ccc2c(c1)OCO2 | 50* | -5% | -17% | 126* | 3% | -3%
O=C(Cn1cnc2ccccc21)c1ccc(Br)cc1 | 22* | -1% | -27% | 24 | -8% | 15%
Fc1ccc(Nc2nc(-c3ccncc3)cs2)cc1 | 39* | -9% | -21% | 80* | -6% | -8%
O=C(O)c1ccc(Cl)c(S(=O)(=O)Nc2ccc3[nH]c(=O)[nH]c3c2)c1 | 0 | 0% | -16% | 8 | -12% | 0%
Cc1occc1C(=O)NNC(=O)c1ccc(F)cc1 | 9 | -4% | -8% | 5 | -7% | 5%
CCN(CC)C(=O)C1=C(C)N(Cc2ccc(F)cc2)C(=O)C(CC(=O)NCc2ccco2)C1 (stereo not given) | / | / | / | / | / | -3%
COc1ccc(N2CCN(C(=O)NC(=O)c3ccc(Cl)cc3)CC2)cc1 | 9 | 2% | -3% | 11 | 5% | -10%
CCOC(=O)C1CCCN(c2c(NCCCN(CC)c3ccccc3)c(=O)c2=O)C1 (stereo not given) | 10 | 1% | ? | 12 | 2% | 4%
Nc1ccc2nc(CCCCc3nc4ccccc4[nH]3)[nH]c2c1 | -3 | -3% | -29% | -5 | -12% | -16%
CC(C)CCN1CCN(Cc2cccn2-c2ccc(Cl)cn2)CC1CCO (stereo not given) | 2 | 1% | 0% | -8 | 5% | 5%
